The full list was thinned out, with hits kept by preference.
HT1080-NT tox: qHTS for induction of synthetic lethality in tumor cells producing 2HG: qHTS for the HT-1080-NT fibrosarcoma cell line. HT-1080-NT fibrosarcoma viability, CellTiter-Glo ATP luminescence, 48 h. Potency, µM (series often up to 46.1 µM), for inactives: at the highest dose activity, negative = less viability, hits mostly cytotoxic. 360,000 tested, 1.6% active. AID 686970, 2013;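 also: NT is the 2HG producing partner of a matched IDH1 knockdown line; potency is read from the fitted curve at half-maximal effect; 0% = DMSO-treated cells and -100% = media-only wells without cells; nearly all actives have a fitted effect of over 55% in size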
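Viability of the 2HG-overproducing fibrosarcoma line after 48 hours of compound exposure at 37 degrees C was determined by luminescence with CellTiter-Glo, and concentration-effect curves were then fitted and categorized.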
TDP1 cell CPT: qHTS for Inhibitors of human tyrosyl-DNA phosphodiesterase 1 (TDP1): qHTS in cells in presence of CPT; chicken DT40 Tdp1-/-;hTDP1 cells + 20 nM CPT, ATP luminescence, 48 h; Potency, µM (series often up to 46.2 µM), for inactives: at the highest dose activity change, negative = growth inhibition, usual class: inhibitors; 420,000 tested, 12% active; also: potency is read from the fitted curve at half-maximal effect; nearly all actives have a fitted effect of over 55% in size
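Cell growth measured by CellTiter-Glo luminescence after a minimum 48 h, 37 C compound exposure with 20 nM CPT in Tdp1-knockout DT40 cells stably expressing hTDP1, seeded 400/well; qHTS titration format.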
IL-1B inflam inh: qHTS for Inhibitors of Inflammasome Signaling: IL-1-beta AlphaLISA Primary Screen | THP-1 LPS/ATP IL-1B secretion, AlphaLISA, 16 h; hits give low values | activity change, % at 57.5 µM | 360,000 tested, 4.7% active | AID 743279, 2014; in the data active = activity change below about -50%; inconclusive = mostly about -30% to -49%
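THP-1 cells pretreated 1 hr with compounds (up to 57.5 uM final), then stimulated with LPS (250 ng/mL final) plus ATP (1.25 mM final); secreted IL-1B measured by AlphaLISA after 16 hr, decreased signal indicating inhibition.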
TDP1 cell noCPT: qHTS for Inhibitors of human tyrosyl-DNA phosphodiesterase 1 (TDP1): qHTS in cells in absence of CPT. Potency, µM (top dose mostly 46.2 µM), without a hit: at the top dose activity change, negative = growth inhibition, actives largely listed as inhibitors. DT40 Tdp1-/- hTDP1 cells, no CPT, ATP luminescence, 48 h. 420,000 tested, 15% active; also: potency is read from the fitted curve at half-maximal effect; nearly all actives have a fitted effect of over 55% in size
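Chicken DT40 Tdp1-/- cells complemented with human TDP1, screened without camptothecin (DMSO vehicle only), 400 cells/well. Compounds pin-transferred, cells incubated at 37 °C for at least 48 hr. Growth read as ATP-dependent luminescence (CellTiter-Glo, 30 min at RT).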
HT1080 IDH1KD tx: qHTS for induction of synthetic lethality in tumor cells producing 2HG: qHTS for the HT-1080-IDH1KD cell line. 360,000 tested, 2% active. HT-1080 IDH1 knockdown viability, ATP luminescence, 48 h. Potency, µM (series often up to 46.1 µM), without a hit: top-dose activity, negative = toxicity, usual class: cytotoxic. AID 686971, 2013;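 also: potency is read from the fitted curve at half-maximal effect; 0% = DMSO wells and -100% = cell-free medium wells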
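HT-1080-IDH1KD cells (IDH1 knocked down), 750/well in RPMI with 5% FBS, treated with compound 48 h at 37 degrees C. Viability by CellTiter-Glo luminescence, normalised to DMSO and no-cell wells; concentration-response curves classed.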
12-LOX inh: Primary qHTS assay for inhibitors of human arachidonate 12S-lipoxygenase (ALOX12): Round 2; purified 12hLO, xylenol orange hydroperoxide absorbance; Potency, µM (titrated, usually from 108 µM), inactives show at the top dose activity change, negative = inhibition, hits mostly inhibitors; 580,000 tested, 1.1% active; AID 1671190, 2021; also: potency is read from the fitted curve at half-maximal effect
Target sequence (P18054 whole entry, looked up): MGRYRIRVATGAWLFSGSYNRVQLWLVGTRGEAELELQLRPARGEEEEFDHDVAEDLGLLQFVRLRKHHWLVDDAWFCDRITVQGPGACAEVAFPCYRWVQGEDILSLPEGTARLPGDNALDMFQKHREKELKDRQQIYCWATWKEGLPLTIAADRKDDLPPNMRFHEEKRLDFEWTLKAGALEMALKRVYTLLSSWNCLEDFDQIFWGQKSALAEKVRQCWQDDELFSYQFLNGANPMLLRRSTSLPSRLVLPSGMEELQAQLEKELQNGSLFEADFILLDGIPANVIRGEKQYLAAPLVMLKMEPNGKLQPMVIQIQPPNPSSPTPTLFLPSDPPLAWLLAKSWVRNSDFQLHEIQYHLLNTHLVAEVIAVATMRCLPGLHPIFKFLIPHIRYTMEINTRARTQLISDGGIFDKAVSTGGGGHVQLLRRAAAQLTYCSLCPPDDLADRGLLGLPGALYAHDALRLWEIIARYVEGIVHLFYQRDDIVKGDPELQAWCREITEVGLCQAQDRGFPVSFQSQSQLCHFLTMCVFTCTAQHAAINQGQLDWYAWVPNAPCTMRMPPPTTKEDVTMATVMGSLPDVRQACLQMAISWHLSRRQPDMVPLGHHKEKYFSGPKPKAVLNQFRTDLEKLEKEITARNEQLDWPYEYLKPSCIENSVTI
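Hydroperoxide product was detected by ferrous iron/xylenol orange as the 573 to 405 nm absorbance ratio. Arachidonic acid at 40 uM (final) was turned over for 30 min at room temperature by 150 nM human 12hLO, pH 7.0 Hepes buffer, after 15 min compound preincubation.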
Starred values were filed as active, the others as inactive; ! = not confirmed by another sample; [ ] = another dose, or the depositor's remark. Unless noted, calls follow the shape of the dose curve; as a rule, active = well fitted curve in the direction sought with a large enough effect; inconclusive = small, poorly fitted or top-dose-only effect, or another doubt; inactive = no such curve, though single readings can be large; an effect the other way counts as inactive or inconclusive. Unless noted, % is scaled to controls: 0 for no effect and ±100 for the full control effect.

Cc1cc(C)[n+](C)c2ccccc12 was read as TDP1 cell CPT 3% and TDP1 cell noCPT -10%.
Screening Cc1ccc(NC(=O)c2cccc3c2C(=O)N(C2CCCCC2)C3)c(Cl)c1 returned HT1080-NT tox -3%, TDP1 cell CPT 18µM*, TDP1 cell noCPT -29% and HT1080 IDH1KD tx 4%.
`Cc1cc(C(=O)OCC(=O)N(C)c2c(N)n(Cc3ccccc3)c(=O)[nH]c2=O)c(C)n1-c1ccccc1` gave HT1080-NT tox -7%, TDP1 cell CPT inconclusive, IL-1B inflam inh -55*, TDP1 cell noCPT -26%, HT1080 IDH1KD tx -5% and 12-LOX inh inconclusive.
For CCC(=O)NC(c1ccco1)c1cc(Cl)c2cccnc2c1O (stereo unspecified) the results were HT1080-NT tox inconclusive, TDP1 cell CPT inconclusive, IL-1B inflam inh 157, TDP1 cell noCPT 3.7µM*, HT1080 IDH1KD tx 3.7µM* and 12-LOX inh -23%.
`CCN(CC)C(=O)CN1C(=O)C(=O)c2ccccc21` gave HT1080-NT tox 19%, TDP1 cell CPT -13%, IL-1B inflam inh 10, TDP1 cell noCPT 0%, HT1080 IDH1KD tx 5% and 12-LOX inh -13%.
CC/C(=N\NC(=O)c1ccc(-c2ccccc2)cc1)C12CC3CC(CC(C3)C1)C2 was read as HT1080-NT tox -11%, TDP1 cell CPT -14%, IL-1B inflam inh 12, TDP1 cell noCPT 13µM*, HT1080 IDH1KD tx -10% and 12-LOX inh 11%.
OC(CNCc1ccccc1)Cn1ccc2ccccc21 (stereo unspecified) was read as HT1080-NT tox -3%, TDP1 cell CPT -19%, IL-1B inflam inh -50*, TDP1 cell noCPT -8%, HT1080 IDH1KD tx 1% and 12-LOX inh inconclusive.
COCCNC(=O)C1CCC(CNS(=O)(=O)c2ccc3c(c2)CC(C)N3C(C)=O)CC1 (stereo unspecified) was read as TDP1 cell CPT -9%, TDP1 cell noCPT -11% and 12-LOX inh -14%.
For COc1ccc(NS(=O)(=O)c2ccc(-c3cnc(C4CC4)o3)cc2)cc1OC the results were HT1080-NT tox 15µM*, TDP1 cell CPT 2.1µM*, IL-1B inflam inh 10, TDP1 cell noCPT 1.6µM*, HT1080 IDH1KD tx 15µM* and 12-LOX inh 17%.
For COc1ccccc1-c1nc(C(=O)N2CCC(C#N)CC2)n2ccccc12 the results were 12-LOX inh 41%.
For Cc1ccc2c(c1)C(=O)C(=O)N2CCCOc1ccccc1 the results were HT1080-NT tox -2%, TDP1 cell CPT 1µM*, IL-1B inflam inh 0, TDP1 cell noCPT 2.1µM*, HT1080 IDH1KD tx -11% and 12-LOX inh -19%.
Screening O=C(Nc1nnc(C2CC2)s1)c1cc(-c2ccncc2)nc2ccccc12 returned 12-LOX inh 47%.
Screening COc1cc([N+](=O)[O-])cc(/C=N/NC(=O)C(C)Nc2cccc3ccccc23)c1O (stereo unspecified) returned HT1080-NT tox inconclusive, TDP1 cell CPT 16µM*, IL-1B inflam inh 55, TDP1 cell noCPT inconclusive, HT1080 IDH1KD tx 18µM* and 12-LOX inh inconclusive.
COc1ccc(CC(=O)Nc2nnc(C(C)(C)C)s2)cc1OC was read as HT1080-NT tox 2%, TDP1 cell CPT inconclusive, IL-1B inflam inh 0, TDP1 cell noCPT 16µM*, HT1080 IDH1KD tx -20% and 12-LOX inh 0%.
COC(=O)C1=C(C)NC(C)=C([N+](=O)[O-])[C@H]1c1ccccc1C(F)(F)F was read as TDP1 cell CPT inconclusive, TDP1 cell noCPT 11µM* and 12-LOX inh 0%.
COc1ccc(S(=O)(=O)N(C)C[C@H]2Oc3c(NC(=O)Nc4ccccc4)cccc3C(=O)N([C@H](C)CO)C[C@@H]2C)cc1 was read as HT1080-NT tox -18%, TDP1 cell CPT inconclusive, IL-1B inflam inh 0, TDP1 cell noCPT inconclusive, HT1080 IDH1KD tx -8% and 12-LOX inh -4%.
Cc1c(C(=O)N/N=C/c2ccc(Cl)cc2)[nH]c2ccc(Cl)cc12 was read as HT1080-NT tox 5.8µM*, TDP1 cell CPT 0.82µM*, IL-1B inflam inh 56, TDP1 cell noCPT 0.92µM*, HT1080 IDH1KD tx 3.3µM* and 12-LOX inh 1%.
N#Cc1ccc(C(=O)N2C[C@@H](Oc3ccccc3)C[C@H]2C(=O)N2CCOCC2)cc1 was read as 12-LOX inh 9%.
`CCOc1ccc(N2CC(C(=O)Nc3ccc(S(=O)(=O)Nc4nccs4)cc3)CC2=O)cc1` (stereo unspecified) gave HT1080-NT tox 14%, TDP1 cell CPT 7%, IL-1B inflam inh -4, TDP1 cell noCPT 7%, HT1080 IDH1KD tx 13% and 12-LOX inh -7%.
`Cc1nn(C)c(C(=O)Nc2c(C)nn(Cc3c(F)c(F)c(F)c(F)c3F)c2C)c1Br` gave HT1080-NT tox 1%, TDP1 cell CPT 8.2µM*, IL-1B inflam inh 35, TDP1 cell noCPT 3.7µM*, HT1080 IDH1KD tx 12% and 12-LOX inh 2%.
`Cn1cc(CN2CC[C@@H](c3ccc4c(c3)OCO4)[C@H](O)C2)c2ccccc21` gave 12-LOX inh -1%.
`COCC(=O)N1CCC(Oc2ccc(C(=O)NCCCC3CCCC3)cc2)CC1` gave HT1080-NT tox -17%, TDP1 cell CPT 13µM*, IL-1B inflam inh inactive, TDP1 cell noCPT 18µM*, HT1080 IDH1KD tx -14% and 12-LOX inh -2%.
Screening Cc1ccc(OCC(=O)Nc2ccc(N3CCN(C(=O)c4ccc(C)cc4)CC3)cc2)cc1 returned HT1080-NT tox -15%, TDP1 cell CPT -27%, IL-1B inflam inh -7, TDP1 cell noCPT inconclusive, HT1080 IDH1KD tx -1% and 12-LOX inh -14%.
